# This is a sample that favours compounds with a hit; in the whole collection about 2.8% have one here.
# SNCA viab count – counter-screen for SNCA expression inhibitors: cell viability; HEK-293-SNCA-luc viability, GF-AFC fluorescence, 24 h; 150,000 tested, 0.12% active; Potency, µM (top dose mostly 57.1 µM), for the others: top-dose activity change, negative = cytotoxicity, usual class: cytotoxic;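 further: potency means the concentration at half of the fitted maximal effect; 0% = DMSO-treated cells and -100% = medium-only wells without cells; nearly all actives have a fitted effect of over 30% in size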
#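 Cytotoxicity counterscreen: after 24 h compound treatment of genome-edited SNCA-luciferase HEK-293 cells, live-cell protease substrate GF-AFC read by fluorescence after 30 min; activity scaled between DMSO (0%) and medium-only (-100%), curves Hill-fitted.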
# KDM5B inh – blocks human KDM5B histone demethylase activity. Q9UGL1. KDM5B demethylase, FDH-coupled NADH fluorescence (FDH is formaldehyde dehydrogenase). Potency, µM (doses to about 57.7 µM), hits mostly inhibitors. 220,000 tested, 2.6% active; further: potency means the concentration at half of the fitted maximal effect; 0% is about no effect; nearly all actives have a fitted effect of over 70% in size
#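 Inhibition is measured as reduced NADH fluorescence generation from FDH coupling to formaldehyde release. Truncated KDM5BΔAP at 200 nM final acts on H3K4me3 peptide (12.5 µM in substrate mix) in pH 7.5 HEPES buffer with Tween-20, 30 min, room temperature.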
# SNCA expr inhib – SNCA gene expression inhibition | HEK-293 SNCA-luciferase knock-in, luminescence, 24 h | Potency, µM (titrated, usually from 57.2 µM), without a hit: at the top dose activity change, negative = inhibition, most hits filed as inhibitors | 140,000 tested, 0.17% active;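 further: potency means the concentration at half of the fitted maximal effect; plate controls were DMSO cells for no effect and cell-free wells for full effect; nearly all actives have a fitted effect of over 45% in size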
# IP6K1 inhibitor – IP6K1 kinase inhibition | Q92551 | IP6K1 kinase, ADP-Glo luminescence, 2 h; active compounds read low | activity change, % (series mostly up to about 58 µM) | 140,000 tested, 0.81% active | AID 1645851; in the data active means activity change below about -25%; further: on the % scale 0 is the no-effect control and ±100 the full control effect
#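 ADP-Glo luminescence measures ADP made by human IP6K1 during a 2 h RT reaction with ATP/IP6 (mix at 1.3 mM/130 uM); top library doses 57.5 and 19.1 uM final.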
# * = called active by the depositor; i = inactive; ? = inconclusive; . = no result given; ! = repeats disagree; [ ] = remark or other dose. Unless noted, the call rests on the fitted dose curve; in most records, active means well fitted curve in the direction sought with a large enough effect; inconclusive means small, poorly fitted or top-dose-only effect, or another doubt; inactive means no such curve, though single readings can be large; an effect the other way counts as inactive or inconclusive.
SMILES,SNCA viab count,KDM5B inh,SNCA expr inhib,IP6K1 inhibitor
CCc1noc(-c2cccn3c(CNC(=O)c4ccco4)nnc23)n1,-5%,28µM*,-9%,19
C=CCNC(=O)CSc1ncc(-c2ccc(F)cc2)o1,.,i,.,.
CC(Cc1c[nH]c2ccccc12)NC(=O)CCNc1nc(Cl)nc2nc[nH]c12 (stereo not drawn),.,i,.,.
CN(C)C[C@@H]1CN(c2ccccn2)C[C@H]1NC(=O)CCn1cccn1,12%,?,-4%,18
CCN(C(=O)CC1COc2ccc(C(=O)N(C)C)cc2N1C)C1CC1 (stereo not drawn),-3%,i,10%,-6
Cc1nn(-c2ccccc2)c2c1C(C1CC1)N(CC1CN(C(=O)C(C)(C)C)C1)C2=O (stereo not drawn),.,.,.,-2
CC(=O)N1CCc2cc(NC(=O)CNc3ccccc3OC(F)F)ccc21,.,i,.,.
NCc1ccc(C(=O)N2CCCC2)cc1,.,i,.,.
COc1ccc(OC)c(CNC(=O)C2(CCO)CCN(c3ncccn3)C2)c1 (stereo not drawn),2%,?,-11%,4
COC(=O)c1ccc([C@H]2Nc3ccc(S(=O)(=O)Nc4cccc(C)c4)cc3[C@H]3C=CC[C@H]32)cc1,-1%,?,10%,6
O=[S+]([O-])(NC1CCN(Cc2cccc(-c3cccs3)c2)CC1)c1cccc(C(F)(F)F)c1,?,.,?,-10
CN(C)C(=O)c1nc(C(C)(C)C)c2ccccn12,5%[87.6 µM],112µM*,-16%[87.6 µM],-7
COc1ccc(/C=C(/C#N)c2ccc(Cl)cc2)c(OC)c1C,.,i,.,.
O=C(NCC1CC1)c1nc2c(o1)CCN(Cc1ccc(F)cc1F)CC2,0%[87.6 µM],i,-24%[87.6 µM],8
CC(C)NC(=O)[C@@H]1C[C@@H](NC(=O)c2cnc3c(O)cccn3c2=O)CN1C,?,35µM*,10%,-12
O=C(Cc1c[nH]c2ncc(-c3cccc(OC(F)(F)F)c3)cc12)NCc1cccnc1,-16%[87.6 µM],28µM*,-11%[87.6 µM],-13
CCCCN1C(C(C)=O)=C(OC(=O)c2ccccc2OC)c2ccccc2S1(=O)=O,.,i,.,.
COc1ccccc1-c1cc2c(ccn2C)c(C(=O)NCCc2cnc[nH]2)n1,-12%[87.6 µM],40µM*,23%[87.6 µM],1
Cc1ccc(NC(=O)CCc2ccnc(N3CCCC3)c2)c(C)c1,-1%,32µM*,14%,-12
Cc1ccc2c(C(=O)N3CCOCC3)cc(NC(=O)C3CCC3)cc2n1,-5%,22µM*,1%,0
O=C1NC(=NC2CCCCC2)C2(CCN(CC3CCCCC3)C2)N1c1cc(F)cc(F)c1 (stereo not drawn),-12%,i,?,2
CCOc1ccc(Oc2ccc(Cl)cc2NC(=O)Cn2c(=O)c3c(ncn3C)n(C)c2=O)cc1,.,i,.,.
Cc1cccc(Nc2nc(N[C@@H]3CCCC[C@H]3N)ncc2C(N)=O)c1,-5%,.,-17%,.
Cn1ccc2c(C(=O)NCCc3cnc[nH]3)nc(-c3cnn(Cc4ccccc4)c3)cc21,-8%[87.6 µM],32µM*,-15%[87.6 µM],-6
COc1ccc(-c2cc(-c3ccc4c(c3)CNC4=O)cn3cncc23)cc1,-6%[87.6 µM],22µM*,14%[87.6 µM],-17
SMILES,SNCA viab count,KDM5B inh,SNCA expr inhib,IP6K1 inhibitor
Cn1c(=O)c2c(n3c4ccccc4nc13)NC(=O)CC2c1cccc(F)c1 (stereo not drawn),14%,?,35%,-3
O=C(NCCN1CCOCC1)c1ccc(-c2ccc(N3CCCCCC3)nc2)cc1,-25%,28µM*,-10%,-3
C#CCN(C)C(=O)CC1COc2ccc(C(=O)NCCOC)cc2N1C (stereo not drawn),-1%,32µM*,-12%,8
CC1(COc2cccnc2)COc2ccc(C(=O)NC3CCC(O)CC3)cc2N1 (stereo not drawn),3%[87.6 µM],35µM*,-25%[87.6 µM],-2
COc1ccc(-c2ccc3nnc(CNC(=O)c4cccc(OC)c4)n3n2)cc1,-1%,28µM*,-14%,14
Cc1cccc(Nc2ncncc2-c2nc(-c3ccccc3)no2)c1C,-1%,28µM*,-30%,-12
CC(C)NC(=O)c1nc(-c2ccc(F)cc2)c2ccccn12,7%[87.6 µM],35µM*,3%[87.6 µM],6
Cc1ccc(C(=O)NC2CCc3nnc(C4CC4)n3CC2)c(=O)[nH]1 (stereo not drawn),-1%,32µM*,16%,-7
CCN(Cc1ccco1)C(=O)[C@@H]1CN(c2ncccn2)C[C@H]1COC,-3%,?,3%,2

# Screening data: PubChem BioAssay, National Center for Advancing Translational Sciences (NCATS)
